# Screens from PubChem.
# Sampled rows, rich in hits. Any-hit rate of the full collection: about 3.5%.
# FBA Mtb inh – inhibitors of M. tuberculosis fructose-bisphosphate aldolase; inhibition, % at 1 µM; purified M. tuberculosis FBA, fluorescence read-out; 360,000 compounds, 2.3% hits; P9WQA3;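 note: 0% = vehicle and 100% = reference inhibitor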
# Target sequence (P9WQA3 whole entry, looked up): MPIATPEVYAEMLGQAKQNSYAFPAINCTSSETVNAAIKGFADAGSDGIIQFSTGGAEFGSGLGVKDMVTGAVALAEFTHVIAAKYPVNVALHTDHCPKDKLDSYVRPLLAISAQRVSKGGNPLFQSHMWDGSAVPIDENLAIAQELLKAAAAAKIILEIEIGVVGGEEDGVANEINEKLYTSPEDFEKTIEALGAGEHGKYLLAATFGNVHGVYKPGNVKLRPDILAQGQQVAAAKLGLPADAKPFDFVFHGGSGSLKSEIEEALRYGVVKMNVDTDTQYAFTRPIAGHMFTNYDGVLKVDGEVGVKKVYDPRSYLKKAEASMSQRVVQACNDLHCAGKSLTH
# Mtb bLac sens – beta-lactam sensitization of Mtb H37Rv; M. tuberculosis H37Rv growth with meropenem, percent inhibition; inhibition, % at 25 µM; 330,000 compounds, 0.27% hits; AID 434955; call rule not given here;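 note: growth measured after seven days incubation then overnight dye step; 0% = bacteria only wells and 100% = bacteria with antibiotic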
# GDH-TPI counter-1 – counter-screen for M. tuberculosis FBA inhibitors: GDH-TPI coupled enzymes; GDH-TPI coupled enzyme counterscreen, NADH absorbance; AID 588335; 360,000 compounds, 1.2% hits; inhibition, % at 4.8 µM; in the data active = inhibition above about 30%;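 note: 0% = DMSO wells and 100% = wells lacking the enzyme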
# UGM FP inh – Mtb UDP-galactopyranose mutase inhibition; P9WIQ1; purified UGM, fluorescence polarization probe displacement; inhibition, % at 10 µM; 320,000 compounds, 0.06% hits; AID 504406; in the data active = inhibition above about 10%, passing the limit was not always enough
# Rv3671c protease – inhibitors of M. tuberculosis serine protease Rv3671c; AID 2606; inhibition, % at 5.96 µM; P9WHR9; 320,000 compounds, 0.048% hits; in the data active = inhibition above about 38%;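 note: extracellular domain of Rv3671c used as enzyme; 0% = enzyme with DMSO and 100% = no enzyme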
# Mtb FBA confirm – Mtb FBA inhibition, confirmed; shares compounds with FBA Mtb inh; purified M. tuberculosis FBA, fluorescence read-out; inhibition, % at 1 µM; 5,600 compounds, 78% hits; AID 651616;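 note: 0% = vehicle wells and 100% = reference inhibitor wells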
# GDH-TPI counter-2 – inhibits GDH-TPI coupling enzymes, flagging Mtb FBA hits; shares compounds with FBA Mtb inh; GDH-TPI coupled enzyme counterscreen, fluorescence; inhibition, % at 1 µM; 5,600 compounds, 81% hits; in the data active = inhibition above about 10%
# Starred values were filed as active, the others as inactive; x = not tested or not shown; + = active, no number. Cut-off read from the data, not from the text of the source, unless noted: active = inhibition above about 27%; inactive = the rest.
SMILES,FBA Mtb inh,Mtb bLac sens,GDH-TPI counter-1,UGM FP inh,Rv3671c protease,Mtb FBA confirm,GDH-TPI counter-2
Cc1cc(C)n(-c2nnc3c4ccccc4n(C)c3n2)n1,3,-1,0,1,0,x,x
CN(C(=O)C1CCOC1)c1nnc(-c2ccncc2)s1 (stereo not given),16,1,16,3,-4,x,x
CCC(=O)Nc1cccc(-c2nc3ccc(C)cc3o2)c1,32*,14,4,2,-4,115*,99*
O=C(COc1ccc2c3c(c(=O)oc2c1)CCC3)NCCN1CCOCC1,10,4,3,0,-3,x,x
COc1ccc(/C=N/NC(=O)c2nc(Cl)c(Cl)c(N)c2Cl)cc1COc1ccc(F)cc1F,29*,30,24,-3,-67,4,-2
CCOC(=O)N1CCN(C(=O)c2cn(C)c(=O)c3c2c2ccccc2n3C)CC1,41*,-6,16,-3,-3,128*,108*
O=C(CCC(=O)Nc1ccc(F)cc1)N/N=C/c1ccc(O)cc1O,5,1,26,-3,16,x,x
Cc1ccc(NC(=O)Cc2c(O)c3ccccc3[nH]c2=O)c(C)c1,6,-4,0,1,11,x,x
Cc1ccc2c(c1)C(N1CCCC1=O)CC(c1ccco1)N2 (stereo not given),31*,-8,21,2,-14,6,-2
O=C(COC(=O)c1ccccc1NCCO)Nc1ccc(S(=O)(=O)NC2=NCCCCC2)cc1,84*,x,18,x,x,84*,61*
Cc1c(OC(C)C(=O)O)ccc2c(-c3ccccc3)cc(=O)oc12 (stereo not given),35*,-2,19,4,0,55*,39*
Cc1ccc(CN2CC(C(=O)Nc3ccc4c(C)cc(=O)oc4c3)CC2=O)cc1 (stereo not given),89*,-10,16,3,-5,96*,74*
Nc1c(C(=O)Nc2ccc(Cl)cc2)sc2nc(N3CCOCC3)c3c(c12)CCCC3,37*,-5,15,2,-1,-3,-2
COc1ccc(N(C(=O)c2cnccn2)C(C(=O)NC2CCCCC2)c2cc(OC)c(OC)c(OC)c2)cc1 (stereo not given),1,-3,4,1,5,x,x
Cc1ccc(C2=NN(C(=O)c3cccs3)C(c3ccccc3O)C2)cc1 (stereo not given),0,0,-4,1,5,x,x
COc1ccc(-c2nc3ccc(C)cn3c2Cc2cccc(F)c2)cc1OC,59*,x,x,x,x,66*,65*
C/C(=N\NC(=O)Cn1nc(C)c([N+](=O)[O-])c1C)c1ccco1,0,-9,-3,4,-7,x,x
Cc1cccc(C(=O)OCC(=O)NCc2ccc3c(c2)OCO3)c1C,1,-4,-5,0,-7,x,x
CCOC(=O)COc1ccccc1C1Nc2ccccc2C(=O)N1c1cccc(Cl)c1 (stereo not given),36*,10,6,2,0,+,+
Cc1ccc(-c2cc(C(=O)N3CCCC(C(F)(F)F)C3)c3ccccc3n2)o1 (stereo not given),87*,-5,6,3,-9,161*,90*
Cc1ccc(-c2cc(C(=O)NCC3(N(C)C)CCCCC3)c3ccccc3n2)o1,29*,x,26,x,x,23,16*
Cc1nc(N2CCOCC2)nc(Oc2ccccc2)c1[N+](=O)[O-],-2,4,9,3,1,x,x
COc1cccc(C(C)(O)c2nc(-c3ccc(OC)c(OC)c3)cs2)c1 (stereo not given),-2,x,2,x,x,x,x
CC(C)Cc1ccc(/C=C/C(=O)NC2CC2)cc1,0,-2,-2,-2,-2,x,x
COc1ccc(Cl)cc1S(=O)(=O)N(C)CC(=O)N1CCOCC1,5,-10,-1,3,10,x,x
SMILES,FBA Mtb inh,Mtb bLac sens,GDH-TPI counter-1,UGM FP inh,Rv3671c protease,Mtb FBA confirm,GDH-TPI counter-2
CC1(C)CC(=O)C=C(Nc2ccc(O)cc2)C1,2,x,19,x,x,x,x
c1ccc2c(NCC3CCCO3)nc(N3CCOCC3)nc2c1 (stereo not given),64*,-6,14,-1,-3,176*,132*
CC1=C(C(=O)Nc2ccc(F)cc2)C(c2ccncc2)C2=C(CCCC2=O)N1 (stereo not given),4,-2,13,-1,-10,x,x
CSCCC(NC(=O)COc1ccccc1)C(=O)NCC1COc2ccccc2O1 (stereo not given),2,-6,10,1,-2,x,x
c1ccc(-n2cnc3ccccc32)nc1,0,-3,4,-3,-3,x,x
Nc1nc(N2CCOCC2)nc2ccccc12,75*,-3,23,-3,12,-5,-7
CCCNC(=O)N(C)C[C@H]1Oc2ncc(Br)cc2C(=O)N([C@H](C)CO)C[C@H]1C,5,x,7,x,x,x,x
Cc1nn(-c2ccccc2)c2nc(Cl)c(C(=O)O)cc12,31*,-9,6,-1,3,+,+
Cc1ccc(Oc2coc3cc(O)ccc3c2=O)cc1,40*,-3,17,4,-10,53*,57*
N#Cc1ccc(-c2ccc(OCC(=O)NCC(=O)Nc3ccc(F)c(F)c3F)cc2)cc1,30*,3,11,0,-67,+,+
O=C(COc1ccc2c3c(c(=O)oc2c1)CCC3)NCC(O)c1ccccc1 (stereo not given),3,3,2,1,5,x,x
Cc1c(C)c2ccc(OC(C)C(=O)NC3CCN(Cc4ccccc4)CC3)cc2oc1=O (stereo not given),84*,5,-7,3,-2,8,-3
CCOC(=O)N1CCN(C(=O)c2ccc3nc(-c4ccccc4)c(-c4ccccc4)nc3c2)CC1,35*,62,25,-2,-1,99*,67*
COc1cccc2c(=O)c(SC(F)(F)C(F)C(F)(F)F)c(C)[nH]c12 (stereo not given),35*,1,14,-1,2,114*,100*
OC1CCC(Nc2ccn3nc(-c4cccc(Cl)c4)cc3n2)CC1 (stereo not given),34*,x,6,x,x,61*,42*
COc1cc2c(cc1O)CCN(C(=O)CSc1nncn1C)[C@@H]2C,4,-4,3,2,-9,x,x
COc1ccccc1CNS(=O)(=O)c1ccc(Br)s1,2,6,-2,0,-4,x,x
O=CN1CCN(C(=O)c2cccc([N+](=O)[O-])c2)CC1,-1,-7,6,-3,7,x,x
Cc1ccc(C2Nc3ccc4ccccc4c3C3=C2C(=O)CC(C)(C)C3)o1 (stereo not given),15,-5,11,-1,-9,x,x
COc1ccc(N=c2cc(-c3ccc(OC)cc3)oc3ccccc23)cc1,13,-4,18,x,0,x,x
O=[N+]([O-])c1cccc(C=NN=C2c3ccccc3-c3ccccc32)c1,30*,x,9,x,x,144*,109*
O=C(O)c1cc2nccc(-c3ccco3)n2n1,32*,5,36*,1,4,122*,98*
